About 2,600 (16%) of roughly 16,000 compounds were called active. About 20% were inconclusive and are not listed. Only a sample is shown. Values without a mark were called inactive. Calls follow the shape of the dose curve; as a rule, active = well fitted curve in the direction sought with a large enough effect; inconclusive = small, poorly fitted or top-dose-only effect, or effect the other way; inactive = no such curve, though single readings can be large or run the other way.
target: Cytochrome P450 2D6 (Homo sapiens) (UniProt P10635); assay: Cytochrome panel assay with activity outcomes; settings: recombinant CYP, pro-luciferin dealkylation, luminescence, p450-cyp2d6; series mostly up to 57.1 µM; activity, negative = inhibition: at the top concentration
% is scaled to controls: 0 for no effect and ±100 for the full control effect.

Chain of Cytochrome P450 2D6 (Homo sapiens) (P10635 whole entry, looked up): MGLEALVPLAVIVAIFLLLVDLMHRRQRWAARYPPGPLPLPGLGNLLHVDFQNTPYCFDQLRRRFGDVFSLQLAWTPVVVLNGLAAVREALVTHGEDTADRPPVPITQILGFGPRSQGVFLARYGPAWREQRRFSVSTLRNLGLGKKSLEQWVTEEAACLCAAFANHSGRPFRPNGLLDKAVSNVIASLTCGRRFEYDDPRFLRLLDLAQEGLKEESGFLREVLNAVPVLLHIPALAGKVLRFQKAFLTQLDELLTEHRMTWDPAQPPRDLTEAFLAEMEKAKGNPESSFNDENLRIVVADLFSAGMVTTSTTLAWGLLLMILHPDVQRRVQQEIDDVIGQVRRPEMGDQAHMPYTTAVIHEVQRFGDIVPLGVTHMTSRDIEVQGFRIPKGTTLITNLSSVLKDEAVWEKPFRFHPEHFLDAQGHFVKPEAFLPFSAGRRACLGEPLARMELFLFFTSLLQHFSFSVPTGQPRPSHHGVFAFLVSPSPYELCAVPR

In order of falling activity, negative = inhibition:
1. CC(=O)OCC(=O)[C@]12OC(C)(C)O[C@@H]1C[C@H]1[C@H]3CC=C4C[C@@H](O)CC[C@]4(C)[C@H]3CC[C@]12C  25.3% [at 11.4 µM]
2. C[C@@]12CC(=O)[C@@H]3[C@@H](CCC4=CC(=O)CC[C@]43C)[C@@H]1CC=C2CC(=O)O  17.8% [at 11.4 µM]
3. Cn1c(=O)n2n(c1=O)[C@H]1[C@H](O)[C@H]3O[C@@H]3/C(=N/OC[C@@H](O)COCc3ccco3)[C@@H]1CC2  15.6% [at 11.4 µM]
4. N#CC(CC(=O)O)=C(c1ccccc1)c1ccccc1  9.93% [at 11.4 µM]
5. O=C(NCc1cccnc1)[C@@H]1[C@@H](C(=O)O)[C@H]2CC[C@@H]1O2  8.3% [at 11.4 µM]
6. O=C(O)CNC(=O)c1ccccc1O  7.44% [at 11.4 µM]
7. CC(C)=CCC/C(C)=C/CO/N=C1/C[C@@H](O)[C@@H](O)[C@@H]2[C@@H]3C(=O)N(C4CCCCC4)C(=O)[C@H]3CC[C@@H]12  2.55% [at 11.4 µM]
8. CC(C)(SCc1ccccc1)[C@H](N)C(=O)O  1.44% [at 11.4 µM]
9. CCOC(=O)N/N=C1/C[C@@H](O)[C@@H](O)[C@@H]2[C@@H]3C(=O)N(C4CCCCC4)C(=O)[C@H]3CC[C@H]12  -11.9% [at 11.4 µM]

In order of falling “activity, negative = inhibition” value:
1. CCOc1ccc(C(Nc2ccc(C)cc2)P2(=O)OCC(C)(C)CO2)cc1 (centres undefined)  17.8%
2. Cc1cc(NC(=O)c2nn(C)c(C)c2[N+](=O)[O-])no1  14.3%
3. CC(C)(C)C(=O)N(CCN(C(=O)C(C)(C)C)c1ccccc1)c1ccccc1  11.6%
4. CCS(=O)(=O)N1CCC(C(=O)NCC2CCCO2)CC1 (centres undefined)  10.9%
5. CCCCCCCCCn1cc(C(C)=O)c(=O)[nH]c1=O  6.59%
6. Cc1ccccc1OCC(=O)NC(=S)Nc1ccc(Br)c(C)n1  5.94%
7. CC(C)OP(=O)(OC(C)C)C(NC(=O)c1ccc(Br)cc1)c1ccccc1 (centres undefined)  3.63%
8. Cc1ccc(C2CC(=O)c3cnc(N4CCc5ccccc5C4)nc3C2)cc1 (centres undefined)  3.43%
9. O=C(O)Cc1c[nH]c2ccc(O)cc12  3.43%
10. Cc1cccc(N(NC(=O)C(C)(C)O)C(=O)c2ccccc2)c1  3.13%
11. COc1ccc(-c2cc(C(=O)O)c3c(C)nn(-c4ccccn4)c3n2)cc1  2.51%
12. CNC(=O)CCc1nc(-c2ccc(C(C)(C)C)cc2)no1  1.62%
13. Cc1ccccc1C1C(C#N)=C2N=C(N)c3c(sc4c3CCCCC4)N2C2=C1C(=O)CC(C)(C)C2 (centres undefined)  1.58%
14. CCNC(=S)NNC(=O)c1cc(C)on1  1.44%
15. COC(=O)[C@@]1(Cc2ccc(F)cc2)[C@@H]2[C@@H](CC(=O)[C@H]2CC(=O)C(=O)N(C)C)CN1C(=O)c1ccccc1  1.19%
16. Cn1c(=O)c(-c2ccc(Cl)cc2)nc2cnc(Oc3ccccc3)nc21  -0.772%
17. Cc1cnc(C(=O)OCC(=O)NC(C)C)cn1  -1.58%
18. C=CC(=O)NC(C)(C)Cc1ccccc1  -1.92%
19. Cc1nc2c(ccc3nc(NC(=O)c4ccc(S(=O)(=O)N(C)C)cc4)sc32)s1  -2.32%
20. CCCCN1C(=O)CCC(C(=O)O)C1c1ccccc1 (centres undefined)  -3.9%
21. Cc1nc2ccccc2c(=O)n1NC(=O)c1ccccc1Cl  -4.16%
22. COc1cccc(OC)c1/C(O)=C(\C#N)c1nc2ccccc2[nH]1  -4.28%
23. N#Cc1ccc(-c2ccc(F)cc2)nc1Sc1ccccc1  -6.07%
24. Cn1cc(-c2nc3cnc(N4CCNCC4)nc3n(C)c2=O)c2ccccc21  -6.12%
25. O=C1OCCC1Sc1nnc(-c2ccc(O)cc2)o1 (centres undefined)  -8.18%
26. CN(C)CCCNC(=O)CCc1nc2ccccc2c(=O)[nH]1  -8.88%
27. O=C(Nc1cnn(Cc2ccc(Cl)cc2Cl)c1)c1cc(-c2cccs2)on1  -9.02%
28. CC1CCCC(C)N1C(=O)c1cc(-c2ccc(Cl)c(Cl)c2)on1 (centres undefined)  -10.3%
29. CN1CCN(c2ncc3ncc(=O)n(Cc4cccs4)c3n2)CC1  -10.8%
30. CCc1ccc(/C=C\C(=O)N2CCc3ccccc3C2)cc1  -12.9%
31. Cc1ccc(S(=O)(=O)Nc2nc3ccccc3nc2N2CCc3ccccc3C2)cc1  -14.3%
32. Cc1nn(C(=O)c2ccco2)c(C)c1Sc1ccccc1  -15.5%
33. CC(C)CC(=O)Nc1ccc2c(c1)oc1ccccc12  -15.8%
34. O=C(CCC(=O)OCc1ccc(C(=O)Oc2ccccc2)cc1)Nc1cccc2ccccc12  -18%
35. CCN1CCN(Cc2ccc(NC(=O)Nc3cccs3)cc2)CC1  -18.6%
36. COC(=O)[C@@H]1C[C@H]1[C@@H](NC(=O)c1cnccn1)c1ccccc1  -19.4%
37. Cc1ccc(NC(=O)c2nnn(-c3cc(C)cc(C)c3)c2N)cc1  -35.7%

In the case of `CC(=O)OC[C@@H]1O[C@@H](O/N=C2/C[C@@H](O)[C@@H](O)[C@@H]3[C@@H]4C(=O)N(C5CCCCC5)C(=O)[C@H]4CC[C@H]23)[C@H](OC(C)=O)[C@H](OC(C)=O)[C@@H]1OC(C)=O`, the AC50 is reported as 3.98 µM (active).
In the case of `CCCCCCN1Cc2ccccc2C1`, the AC50 is reported as 3.55 µM (active).
`Cc1ccc2[nH]c3c(N4CCc5ccccc5C4)ncnc3c2c1` was tested, and the AC50 was 0.708 µM (active).
For `CN(C(=O)CN(CCO)CC(=O)N(C)C(C)(C)Cc1ccccc1)C(C)(C)Cc1ccccc1`, the AC50 was 3.16 µM (active).
`CCSC1=C(C#N)C2(CCCCC2)C(C#N)=C(N)N1` was tested, and the AC50 was 15.8 µM (active).
In the case of `CN(CCCNC(=O)c1cccn2c(=O)c3ccccc3nc12)Cc1ccccc1`, the AC50 is reported as 2.24 µM (active).
`Cn1c(O)c(C(C#N)=C2N=c3ccccc3=N2)c2ccccc21` was tested, and the AC50 was 7.08 µM (active).
`O[C@H](C[C@@H]1CCCCN1)c1ccc2c(c1)oc1ccccc12` was tested, and the AC50 was 0.1 µM (active).

In order of rising “activity, negative = inhibition” value:
1. C[C@H](Oc1ccccc1)C(=O)N[C@@H]1C(=O)N2[C@@H]1SC(C)(C)[C@@H]2C(=O)O  -1.89% [at 25.6 µM]
2. CO[C@]1(NC(=O)C2SC(=C(C(N)=O)C(=O)O)S2)C(=O)N2C(C(=O)O)=C(CSc3nnnn3C)CS[C@H]21 (some centres undefined)  1.2% [at 25.6 µM]
3. CCN[C@@H]1C[C@H](C)S(=O)(=O)c2sc(S(N)(=O)=O)cc21  1.58% [at 25.6 µM]
4. CC(=O)Oc1cc(C(F)(F)F)ccc1C(=O)O  2.6% [at 25.6 µM]
5. C[C@@H]1CCc2cc(F)cc3c(=O)c(C(=O)O)cn1c23  6.54% [at 25.6 µM]

Source: PubChem BioAssay AID1851 (National Center for Advancing Translational Sciences (NCATS), 2009)
